From PubChem BioAssay
Only some compounds are listed: those with a hit (about 1.6% of all), similar ones and a draw of the others.
KCNQ2 block: rat KCNQ2 potassium channel inhibitors, primary screen, cell-based, CHO-K1, FluxOR thallium flux, B-score; 20 min; active compounds read low; B-score at 10 µM; hit rate 1.1% among 310,000; AID 2156, 2009;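 active means fluorescence ratio B-score at most minus 3 library SDs, with starting brightness B-score within 2 library SDs, cut at about -5.5 in these data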
Target sequence (O88943 whole entry, looked up): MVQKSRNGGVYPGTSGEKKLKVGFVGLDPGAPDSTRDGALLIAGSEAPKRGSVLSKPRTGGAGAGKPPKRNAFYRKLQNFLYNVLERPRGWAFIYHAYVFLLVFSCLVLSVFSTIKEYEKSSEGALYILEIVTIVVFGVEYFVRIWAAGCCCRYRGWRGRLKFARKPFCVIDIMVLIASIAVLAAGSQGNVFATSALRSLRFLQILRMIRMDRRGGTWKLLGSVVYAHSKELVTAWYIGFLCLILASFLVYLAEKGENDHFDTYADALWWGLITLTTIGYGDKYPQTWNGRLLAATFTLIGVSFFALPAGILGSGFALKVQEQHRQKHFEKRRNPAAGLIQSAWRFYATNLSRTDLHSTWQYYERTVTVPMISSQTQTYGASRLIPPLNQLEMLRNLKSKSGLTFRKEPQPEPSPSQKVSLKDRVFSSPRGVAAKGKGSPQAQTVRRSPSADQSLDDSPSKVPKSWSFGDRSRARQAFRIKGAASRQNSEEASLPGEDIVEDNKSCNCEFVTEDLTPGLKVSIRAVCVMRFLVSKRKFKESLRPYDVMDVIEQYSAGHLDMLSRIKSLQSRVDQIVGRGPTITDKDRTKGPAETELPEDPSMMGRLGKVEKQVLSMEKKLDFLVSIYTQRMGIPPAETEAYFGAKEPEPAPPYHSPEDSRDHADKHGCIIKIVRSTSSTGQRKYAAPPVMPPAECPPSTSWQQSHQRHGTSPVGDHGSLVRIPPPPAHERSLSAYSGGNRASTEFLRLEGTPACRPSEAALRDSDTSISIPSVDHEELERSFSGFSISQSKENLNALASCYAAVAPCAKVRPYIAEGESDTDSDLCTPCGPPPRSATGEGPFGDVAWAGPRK
KCNQ2 pot: potentiators of rat KCNQ2 potassium channel; hit rate 0.54% among 310,000; Potassium voltage-gated channel subfamily KQT member 2 (Rattus norvegicus), O88943; B-score at 10 µM; CHO-K1 KCNQ2, FluxOR thallium flux fluorescence; active compounds read high;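 active means fluorescence ratio B-score at least 3 SD of library B-scores, with initial fluorescence B-score within 3 of them, cut at about 5.3 in these data; same plate scores as AID 2156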;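 further: B-score of peak minus minimum over baseline fluorescence ratio after K+ and Tl+ stimulus; positive B-score means potentiation of KCNQ2 with more thallium influx and brighter signal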
KCNQ2 inh conf: rat KCNQ2 potassium channel inhibitors, confirmation, cell-based, thallium flux; shares compounds with KCNQ2 block; KCNQ2-expressing cells, inhibition; active compounds read low; activity change, negative = inhibition, % at 10 µM; hit rate 57% among 1,000; AID 493025, 2011;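 further: 0% = vehicle wells and values are ratio percent relative to vehicle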
KCNQ1 spec: human KCNQ1 channel inhibition, counter-screen for KCNQ2 inhibitor project, cell-based, FluxOR thallium flux; activity change, negative = inhibition, % at 10 µM; shares compounds with KCNQ2 block; hit rate 15% among 1,000; KCNQ1-expressing cells, FluxOR thallium flux fluorescence; active compounds read low; AID 493026, 2011;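 active means activity change at least 3 SD of negative controls below their mean in both duplicate wells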;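 further: CHO cells stably transfected with KCNQ1 and depolarized by potassium stimulus; peak minus minimum fluorescence over baseline after thallium addition; 0% = vehicle negative control and -100% = blank without thallium stimulus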
CHO parental ctr: thallium flux change in parental CHO cells, counter-screen for KCNQ2 inhibitor project; shares compounds with KCNQ2 block; active compounds read low; activity change, % at 10 µM; hit rate 14% among 1,000; AID 493029, 2011;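 further: 0% = vehicle negative controls with stimulus buffer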
KCNQ2 patch conf: rat KCNQ2 channel inhibitors, confirmation, cell-based, automated patch clamp, single concentration; shares compounds with KCNQ2 block; calls only at 10 µM; KCNQ2-expressing cells, automated patch clamp current; hit rate 49% among 550
Numbers without * were called inactive; i = inactive; nt = not tested or not shown; + = active, no number. Unless noted, how the calls were made is not given here.

SMILES	KCNQ2 block	KCNQ2 pot	KCNQ2 inh conf	KCNQ1 spec	CHO parental ctr	others
CCn1c(SC(C)C(=O)NC2CCCc3ccccc32)nnc1-c1cccs1 (stereo not given)	-8.36*	-8.36	i	i	i
C[C@@H]1CC=C[C@H]2[C@H]1C(=O)N(Cc1ccccc1)[C@H]2c1ccc(-c2ccc(F)cc2)cc1F	i	nt	nt	nt	nt
O=C1c2cccnc2C(=O)N1Cc1ccc(S(=O)(=O)N2CCOc3ccccc32)cc1	i	nt	nt	nt	nt
COC(=O)c1ccc(C(=O)OC)c(NC(=O)COC(=O)C2CCCCC2)c1	i	0.28	nt	nt	nt
Cc1ccc(OCc2nc(C#N)c(N3CCN(Cc4ccccc4)CC3)o2)cc1	-7.85*	-7.85	i	i	i
O=C(c1ccccc1)c1ccccc1NC(=O)C1CCCN1Cc1ccccc1 (stereo not given)	i	nt	nt	nt	nt
COc1ccc(-c2cc(C(=O)N3CC(C)CC(C)C3)c3ccccc3n2)cc1OC (stereo not given)	-10.6*	-10.6	-31.0%*	i	i	KCNQ2 patch conf=+
COc1ccc(-n2cc(CNCCc3cscn3)c(-c3ccccc3Cl)n2)cc1	i	nt	nt	nt	nt
CCOc1ccc(CN(C)CC(=O)Nc2ccc([N+](=O)[O-])cc2Cl)cc1	i	nt	nt	nt	nt
Cc1cc(C(=O)COC(=O)c2ccc(N)cc2)c(C)n1-c1c(C)n(C)n(-c2ccccc2)c1=O	i	0.17	nt	nt	nt
COC(CNC(=O)c1ccc2c(c1)ncn2C1CCCCCC1)OC	i	1.44	nt	nt	nt
CCCCCN(C(=O)CCC(=O)OCC(=O)N1CCCCC1)c1c(N)n(CCCC)c(=O)[nH]c1=O	i	nt	nt	nt	nt
Cc1cnc(CN(C)Cc2c(C(=O)N3CCc4ccccc4C3)nc3ccc(Cl)cn23)[nH]1	i	nt	nt	nt	nt
c1ccc(-c2n[nH]c3c2CCC3)cc1	i	nt	nt	nt	nt
Cc1ccc(-c2cc(C(=O)Nc3cccnc3)c3ccccc3n2)s1	-7.91*	-7.91	-17.5%*	i	i
Fc1cccc(NC(=S)NC2CCCCCCC2)c1	i	nt	nt	nt	nt
CCCCCCCn1c(C)nnc1-c1cnn(C)c1N	i	0.02	nt	nt	nt
CC(NC(=O)c1cc(F)c(F)cc1Cl)C1CC2CCC1C2 (stereo not given)	i	nt	nt	nt	nt
COc1ccccc1N1C(=NC(=O)CCC2CCCC2)SC2CS(=O)(=O)CC21 (stereo not given)	i	1.22	nt	nt	nt
CC(C)(C)NC(=O)CN(CCN1CCOCC1)C(=O)CNS(=O)(=O)c1ccccc1	i	0.17	nt	nt	nt
Cc1nc2ccccc2c(=O)n1NC(=O)c1ccc(Cl)cc1	i	1.75	nt	nt	nt
O=C(Nc1nc(-c2ccccc2)cs1)C1CCCCN1S(=O)(=O)c1ccc(Cl)cc1 (stereo not given)	-8.93*	-8.93	i	i	i
CC(C)N(C(=O)c1nn(C)c2c1CSc1ccccc1-2)C1CCCCC1	-8.65*	-8.65	-26.5%*	i	i	KCNQ2 patch conf=i
Cc1cccc(N2CC(C(=O)NCCC3=CCCCC3)CC2=O)c1C (stereo not given)	i	nt	nt	nt	nt
CCOP(=O)(OCC)C(NC(=O)Nc1c(C)cc(C)cc1C)c1ccccc1 (stereo not given)	-9.24*	-9.24	-21.0%*	i	i	KCNQ2 patch conf=+
SMILES	KCNQ2 block	KCNQ2 pot	KCNQ2 inh conf	KCNQ1 spec	CHO parental ctr	others
O=C(CSc1nnc2ccccn12)Nc1ccc(S(=O)(=O)N2CCOCC2)cc1	i	nt	nt	nt	nt
CCOc1ccc(C(=O)OCC(=O)NC2CCCC2)cc1OCC	i	0.12	nt	nt	nt
COc1ccc(N2CCN(C(CNC(=O)COc3ccccc3)c3ccco3)CC2)cc1 (stereo not given)	i	nt	nt	nt	nt
Cn1c(=O)oc2cc(S(=O)(=O)N3CCC(C(=O)NCCc4ccccc4)CC3)ccc21	i	0.07	nt	nt	nt
COc1cc(C)nc(OCCNC(=O)COc2ccc(Cl)cc2C)n1	-7.52*	-7.52	i	i	i
CCOc1ccc(Nc2nc(NCC3CCCO3)c3ccccc3n2)cc1 (stereo not given)	-6.71*	-6.71	i	i	i
CCOC(=O)COc1ccc(S(=O)(=O)NC2CC2)cc1	i	nt	nt	nt	nt
Cc1cc(C)n(-c2nc(NCCN(C)C)c3c4c(sc3n2)COC(C)(C)C4)n1	i	1.66	nt	nt	nt
O=C(CSc1nnc(-c2ccco2)n1Cc1ccccc1)OC1CCCCC1	-9.37*	-9.37	-34.5%*	i	i	KCNQ2 patch conf=+
CC(=O)Oc1ccc2nc(-c3ccco3)oc(=O)c2c1	i	nt	nt	nt	nt
COc1cccc(C(=O)NC(=S)Nc2ccccc2N2CCOCC2)c1	-8.67*	-8.67	-29.0%*	i	i	KCNQ2 patch conf=+
